# Source: PubChem BioAssay AID1117292 (Broad Institute, 2014)
# Results with a measured potency or affinity are listed apart. Records with an inconclusive call do not appear. Calls of active or inactive are those of the source.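 Rule for the calls: active = compound whose fitted half-maximal dose for signal loss lies within twice the top dose in every replicate test; inconclusive = tests disagree, or flat partial signal loss or poor fit; inactive = every test inactive, flat, rising or too weak.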
# Molecular target: Endoplasmic reticulum aminopeptidase 1 (Homo sapiens) (UniProt Q9NZ08)
# Sequence (Q9NZ08 whole entry, looked up): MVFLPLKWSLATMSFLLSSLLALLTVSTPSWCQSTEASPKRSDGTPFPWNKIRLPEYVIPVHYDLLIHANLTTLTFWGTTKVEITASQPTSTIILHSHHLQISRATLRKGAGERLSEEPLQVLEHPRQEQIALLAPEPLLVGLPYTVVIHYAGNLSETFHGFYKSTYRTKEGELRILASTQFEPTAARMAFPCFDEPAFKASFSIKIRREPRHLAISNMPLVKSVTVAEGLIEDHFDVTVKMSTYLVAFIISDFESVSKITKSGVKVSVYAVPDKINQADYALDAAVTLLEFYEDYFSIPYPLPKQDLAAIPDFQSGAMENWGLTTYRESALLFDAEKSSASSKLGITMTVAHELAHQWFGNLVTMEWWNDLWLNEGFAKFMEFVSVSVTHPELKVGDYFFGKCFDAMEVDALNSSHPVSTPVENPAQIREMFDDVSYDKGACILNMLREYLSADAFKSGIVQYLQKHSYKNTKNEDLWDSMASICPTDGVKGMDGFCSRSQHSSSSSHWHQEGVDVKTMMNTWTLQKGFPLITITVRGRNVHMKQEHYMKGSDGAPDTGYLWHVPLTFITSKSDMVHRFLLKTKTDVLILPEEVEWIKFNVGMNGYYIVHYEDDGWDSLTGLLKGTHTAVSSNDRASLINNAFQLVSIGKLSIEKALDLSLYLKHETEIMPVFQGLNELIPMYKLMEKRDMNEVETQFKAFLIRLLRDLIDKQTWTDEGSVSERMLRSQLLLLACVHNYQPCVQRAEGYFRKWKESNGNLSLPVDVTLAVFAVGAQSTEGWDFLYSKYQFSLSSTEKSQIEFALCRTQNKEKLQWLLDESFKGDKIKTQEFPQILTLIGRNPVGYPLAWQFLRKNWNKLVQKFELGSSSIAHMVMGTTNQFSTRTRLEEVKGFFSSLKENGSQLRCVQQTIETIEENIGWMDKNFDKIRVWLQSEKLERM
# Assay: blocking ERAP1 cleavage of leucine-AMC substrate – biochemical, fluorescence plate reader, dry powder, dose response (AID 1117292)
# Details: purified ERAP1, Leu-AMC fluorescence, 60 min; series mostly up to 50 µM
row,SMILES,outcome
1,CC(=O)N1CCN(C(=O)C2(NC(=O)Nc3ccccc3)CCCC2)CC1,inactive
2,O=S(=O)(Nc1cc(C(F)(F)F)ccc1N1CCCCC1)c1ccc(F)cc1,inactive
3,CC(=O)N1CCN(C(=O)C2(NC(=O)Nc3ccc(C(C)C)cc3)CCCC2)CC1,inactive
4,Cc1ccc(NC(=O)NC2(C(=O)N3CCNCC3)CCCCC2)cc1,inactive
5,COc1ccc(S(=O)(=O)Nc2cc(C(F)(F)F)ccc2N2CCCCC2)cc1,inactive
6,CC(=O)N1CCN(C(=O)C2(NC(=O)Nc3ccc(F)cc3)CCCCC2)CC1,inactive
7,CC(=O)N1CCN(C(=O)C2(NC(=O)Nc3ccc(C(C)C)cc3)CCCCC2)CC1,inactive
8,COc1ccc(C(=O)Nc2cc(C(F)(F)F)ccc2N2CCOCC2)cc1S(=O)(=O)O,inactive
9,CC(=O)N1CCN(C(=O)C2(NC(=O)Nc3ccccc3C(F)(F)F)CCCCC2)CC1,inactive
10,Cc1ccccc1S(=O)(=O)Nc1cc(C(F)(F)F)ccc1N1CCCCC1,inactive
11,COc1ccc(C(=O)Nc2cc(C(F)(F)F)ccc2N2CCCC2)cc1S(=O)(=O)O,inactive
12,CC(=O)N1CCN(C(=O)C2(NC(=O)NCCc3ccccc3)CCCCC2)CC1,inactive
13,Cn1cnc(S(=O)(=O)Nc2cc(C(F)(F)F)ccc2N2CCCCC2)c1,inactive
14,O=S(=O)(Nc1cc(C(F)(F)F)ccc1N1CCCCC1)c1ccc(Br)cc1,inactive
15,O=S(=O)(Nc1cc(C(F)(F)F)ccc1N1CCCCC1)c1ccc(Cl)cc1,inactive
16,CC(=O)N1CCN(C(=O)C2(NC(=O)Nc3ccc(C)cc3)CC2)CC1,inactive
17,O=S(=O)(Nc1cc(C(F)(F)F)ccc1N1CCCCC1)c1ccc(C(F)(F)F)cc1,inactive
18,CC(=O)N1CCN(C(=O)C2CCCN2C(=O)Nc2ccc(C)cc2)CC1 (configuration not stated),inactive
19,CC(=O)N1CCN(C(=O)[C@@H]2CCN2C(=O)Nc2ccc(C)cc2)CC1,inactive
20,O=S(=O)(Nc1cc(C(F)(F)F)ccc1N1CCCCC1)c1cc(Cl)cc(Cl)c1,inactive
21,CC(=O)N1CCN(C(=O)C2(NC(=O)Nc3cccc(C(F)(F)F)c3)CCCCC2)CC1,inactive
22,COc1cccc(NC(=O)NC2(C(=O)N3CCN(C(C)=O)CC3)CCCCC2)c1,inactive
